Laboratory results reported in ChEMBL document CHEMBL1961873, “Compounds: GSK PKIS; Assays: Nanosyn kinase panel” (2012).

Tests used:
[1] = biological target: Protein kinase C gamma type (Homo sapiens) (UniProt P05129); settings: at 1 µM;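 further: each value is an averaged percent inhibition of the enzyme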
[2] = biological target: T1, Protein kinase C iota type (Homo sapiens) (UniProt P41743); settings: at 0.1 µM
T1 sequence (whole entry): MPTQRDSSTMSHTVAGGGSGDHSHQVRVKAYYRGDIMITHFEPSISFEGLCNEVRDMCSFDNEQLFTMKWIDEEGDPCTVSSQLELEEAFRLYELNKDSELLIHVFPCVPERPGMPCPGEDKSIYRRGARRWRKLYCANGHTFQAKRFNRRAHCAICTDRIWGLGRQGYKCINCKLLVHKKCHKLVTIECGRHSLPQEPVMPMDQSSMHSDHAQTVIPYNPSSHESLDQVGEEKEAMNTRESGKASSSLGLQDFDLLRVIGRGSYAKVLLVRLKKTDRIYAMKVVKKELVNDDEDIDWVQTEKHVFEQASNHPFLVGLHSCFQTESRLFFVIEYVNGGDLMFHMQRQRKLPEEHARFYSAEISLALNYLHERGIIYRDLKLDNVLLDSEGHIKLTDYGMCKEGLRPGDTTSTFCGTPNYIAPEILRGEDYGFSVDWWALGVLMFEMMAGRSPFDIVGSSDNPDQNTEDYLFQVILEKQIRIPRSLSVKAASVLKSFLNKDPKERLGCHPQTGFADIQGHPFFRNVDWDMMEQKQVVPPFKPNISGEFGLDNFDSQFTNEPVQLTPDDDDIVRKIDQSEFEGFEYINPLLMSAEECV

[3] = biological target: T1, Protein kinase C iota type (Homo sapiens); settings: at 1 µM
[4] = biological target: Protein kinase C theta type (Homo sapiens) (UniProt Q04759); settings: at 0.1 µM
Chain of Protein kinase C theta type (Homo sapiens) (Q04759 whole entry, looked up): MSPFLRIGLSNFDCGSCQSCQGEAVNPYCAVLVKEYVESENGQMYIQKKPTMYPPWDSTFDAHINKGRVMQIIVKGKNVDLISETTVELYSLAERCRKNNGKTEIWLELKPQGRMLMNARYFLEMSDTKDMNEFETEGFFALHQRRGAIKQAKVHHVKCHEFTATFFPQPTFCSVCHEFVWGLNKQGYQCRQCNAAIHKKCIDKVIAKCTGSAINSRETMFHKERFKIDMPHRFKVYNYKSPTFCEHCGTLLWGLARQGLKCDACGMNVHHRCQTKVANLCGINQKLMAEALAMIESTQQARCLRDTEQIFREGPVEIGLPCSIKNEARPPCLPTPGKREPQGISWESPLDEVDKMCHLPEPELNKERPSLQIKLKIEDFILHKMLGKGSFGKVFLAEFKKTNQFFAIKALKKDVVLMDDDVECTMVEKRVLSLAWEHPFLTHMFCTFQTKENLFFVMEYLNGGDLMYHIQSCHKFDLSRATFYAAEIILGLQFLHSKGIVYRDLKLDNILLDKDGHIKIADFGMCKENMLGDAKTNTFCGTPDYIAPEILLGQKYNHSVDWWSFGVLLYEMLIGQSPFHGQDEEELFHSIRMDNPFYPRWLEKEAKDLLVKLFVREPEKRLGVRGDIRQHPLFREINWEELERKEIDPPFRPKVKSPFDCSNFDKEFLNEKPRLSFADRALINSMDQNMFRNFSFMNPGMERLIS

[5] = biological target: Protein kinase C theta type (Homo sapiens) (UniProt Q04759); settings: at 1 µM
[6] = biological target: Protein kinase C beta type (Homo sapiens) (UniProt P05771); settings: at 0.1 µM
Chain of Protein kinase C beta type (Homo sapiens) (P05771 2-671 limits assumed): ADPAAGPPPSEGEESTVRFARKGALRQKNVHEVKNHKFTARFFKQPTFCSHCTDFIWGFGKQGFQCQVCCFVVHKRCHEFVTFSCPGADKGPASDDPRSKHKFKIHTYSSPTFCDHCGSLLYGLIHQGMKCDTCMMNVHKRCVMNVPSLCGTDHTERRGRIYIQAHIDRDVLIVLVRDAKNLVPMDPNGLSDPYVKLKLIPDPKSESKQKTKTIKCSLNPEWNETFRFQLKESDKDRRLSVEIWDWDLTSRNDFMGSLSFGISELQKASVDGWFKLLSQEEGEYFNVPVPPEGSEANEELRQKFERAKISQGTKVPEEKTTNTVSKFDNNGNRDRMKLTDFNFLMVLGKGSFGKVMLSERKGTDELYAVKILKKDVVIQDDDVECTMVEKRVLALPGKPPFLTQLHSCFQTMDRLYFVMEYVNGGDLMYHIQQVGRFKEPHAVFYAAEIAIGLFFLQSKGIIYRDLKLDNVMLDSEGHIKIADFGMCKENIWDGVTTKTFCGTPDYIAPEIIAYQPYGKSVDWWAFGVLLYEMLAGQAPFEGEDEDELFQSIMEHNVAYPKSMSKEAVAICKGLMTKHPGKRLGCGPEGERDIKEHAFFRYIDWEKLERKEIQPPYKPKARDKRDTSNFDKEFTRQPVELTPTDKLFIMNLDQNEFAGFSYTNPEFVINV

[7] = biological target: Protein kinase C beta type (Homo sapiens) (UniProt P05771); settings: at 1 µM
[8] = biological target: T2, Serine/threonine-protein kinase D1 (Homo sapiens) (UniProt Q15139); settings: at 0.1 µM
T2 sequence (whole entry): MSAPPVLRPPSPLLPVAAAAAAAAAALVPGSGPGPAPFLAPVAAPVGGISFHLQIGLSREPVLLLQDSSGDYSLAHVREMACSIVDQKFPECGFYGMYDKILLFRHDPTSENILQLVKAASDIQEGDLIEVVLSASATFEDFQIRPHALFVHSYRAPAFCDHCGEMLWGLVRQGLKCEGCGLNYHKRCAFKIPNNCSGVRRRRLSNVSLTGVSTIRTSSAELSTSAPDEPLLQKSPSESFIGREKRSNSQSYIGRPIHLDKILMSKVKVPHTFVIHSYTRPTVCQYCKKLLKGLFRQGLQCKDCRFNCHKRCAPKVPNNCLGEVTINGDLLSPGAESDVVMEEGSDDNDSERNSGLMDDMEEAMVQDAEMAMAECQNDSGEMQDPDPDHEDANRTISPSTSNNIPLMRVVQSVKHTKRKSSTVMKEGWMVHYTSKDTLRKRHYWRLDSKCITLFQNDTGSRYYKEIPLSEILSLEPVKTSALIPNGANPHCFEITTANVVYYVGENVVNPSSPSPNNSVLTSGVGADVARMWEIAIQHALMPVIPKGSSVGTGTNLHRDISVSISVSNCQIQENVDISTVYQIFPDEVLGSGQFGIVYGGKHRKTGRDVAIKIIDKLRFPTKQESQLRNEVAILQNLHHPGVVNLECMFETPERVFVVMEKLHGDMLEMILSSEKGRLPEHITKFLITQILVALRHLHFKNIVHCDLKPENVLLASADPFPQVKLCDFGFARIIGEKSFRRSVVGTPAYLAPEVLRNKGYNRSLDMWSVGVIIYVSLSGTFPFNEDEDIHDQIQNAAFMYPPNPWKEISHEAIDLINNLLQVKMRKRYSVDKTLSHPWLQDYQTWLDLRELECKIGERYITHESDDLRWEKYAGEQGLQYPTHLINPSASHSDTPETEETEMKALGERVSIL

[9] = biological target: T2, Serine/threonine-protein kinase D1 (Homo sapiens); settings: at 1 µM
[10] = biological target: T3, Serine/threonine-protein kinase D2 (Homo sapiens) (UniProt Q9BZL6); settings: at 0.1 µM
T3 sequence (whole entry): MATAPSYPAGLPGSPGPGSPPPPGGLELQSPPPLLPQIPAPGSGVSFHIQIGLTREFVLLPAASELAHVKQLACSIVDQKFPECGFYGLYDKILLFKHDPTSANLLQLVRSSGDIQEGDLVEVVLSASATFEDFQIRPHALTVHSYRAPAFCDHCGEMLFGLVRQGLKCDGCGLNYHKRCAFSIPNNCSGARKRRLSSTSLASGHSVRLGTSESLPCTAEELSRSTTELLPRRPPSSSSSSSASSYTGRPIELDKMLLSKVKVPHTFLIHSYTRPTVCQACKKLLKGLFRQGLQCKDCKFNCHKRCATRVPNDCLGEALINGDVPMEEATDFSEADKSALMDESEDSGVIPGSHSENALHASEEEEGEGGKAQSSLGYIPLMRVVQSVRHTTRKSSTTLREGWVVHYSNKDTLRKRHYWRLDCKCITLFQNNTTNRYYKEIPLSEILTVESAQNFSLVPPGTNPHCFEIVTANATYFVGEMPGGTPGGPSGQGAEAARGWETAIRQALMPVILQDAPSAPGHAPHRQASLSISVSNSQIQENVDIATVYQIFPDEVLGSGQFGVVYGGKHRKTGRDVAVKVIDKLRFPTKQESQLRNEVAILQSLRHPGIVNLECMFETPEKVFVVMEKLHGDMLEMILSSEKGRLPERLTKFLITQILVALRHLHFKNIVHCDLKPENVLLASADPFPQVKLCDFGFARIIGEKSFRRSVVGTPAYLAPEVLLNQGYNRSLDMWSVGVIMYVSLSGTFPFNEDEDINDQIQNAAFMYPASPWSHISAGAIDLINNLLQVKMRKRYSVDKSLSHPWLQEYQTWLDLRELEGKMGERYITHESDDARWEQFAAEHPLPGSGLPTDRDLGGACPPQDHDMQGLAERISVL

[11] = biological target: T3, Serine/threonine-protein kinase D2 (Homo sapiens); settings: at 1 µM
[12] = biological target: T4, Serine/threonine-protein kinase D3 (Homo sapiens) (UniProt O94806); settings: at 0.1 µM
T4 sequence (whole entry): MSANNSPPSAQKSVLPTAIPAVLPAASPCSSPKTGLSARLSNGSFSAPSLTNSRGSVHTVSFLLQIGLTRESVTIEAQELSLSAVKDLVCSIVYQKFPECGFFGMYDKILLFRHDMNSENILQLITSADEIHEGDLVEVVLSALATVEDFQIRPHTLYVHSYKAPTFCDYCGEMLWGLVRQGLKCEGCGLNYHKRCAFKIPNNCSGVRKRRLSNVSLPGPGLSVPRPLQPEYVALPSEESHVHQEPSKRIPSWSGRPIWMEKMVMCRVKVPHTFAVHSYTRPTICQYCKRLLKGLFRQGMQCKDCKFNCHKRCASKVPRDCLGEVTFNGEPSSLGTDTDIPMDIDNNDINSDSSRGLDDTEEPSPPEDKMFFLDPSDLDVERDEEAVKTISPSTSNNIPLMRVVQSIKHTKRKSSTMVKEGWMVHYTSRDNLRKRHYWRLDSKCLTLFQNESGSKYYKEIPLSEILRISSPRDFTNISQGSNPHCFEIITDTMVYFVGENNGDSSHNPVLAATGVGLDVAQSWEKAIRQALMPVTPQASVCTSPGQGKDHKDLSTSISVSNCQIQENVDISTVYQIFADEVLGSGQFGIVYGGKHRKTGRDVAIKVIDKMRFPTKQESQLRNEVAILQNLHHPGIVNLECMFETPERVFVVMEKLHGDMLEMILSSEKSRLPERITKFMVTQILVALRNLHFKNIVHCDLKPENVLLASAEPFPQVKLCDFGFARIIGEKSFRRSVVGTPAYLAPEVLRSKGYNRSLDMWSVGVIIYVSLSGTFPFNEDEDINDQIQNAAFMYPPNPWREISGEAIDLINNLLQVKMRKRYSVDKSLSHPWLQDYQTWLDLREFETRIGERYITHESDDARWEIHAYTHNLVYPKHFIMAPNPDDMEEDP

[13] = biological target: T4, Serine/threonine-protein kinase D3 (Homo sapiens); settings: at 1 µM
[14] = biological target: T5, cGMP-dependent protein kinase 1 (Homo sapiens) (UniProt Q13976); settings: at 0.1 µM
T5 sequence (whole entry): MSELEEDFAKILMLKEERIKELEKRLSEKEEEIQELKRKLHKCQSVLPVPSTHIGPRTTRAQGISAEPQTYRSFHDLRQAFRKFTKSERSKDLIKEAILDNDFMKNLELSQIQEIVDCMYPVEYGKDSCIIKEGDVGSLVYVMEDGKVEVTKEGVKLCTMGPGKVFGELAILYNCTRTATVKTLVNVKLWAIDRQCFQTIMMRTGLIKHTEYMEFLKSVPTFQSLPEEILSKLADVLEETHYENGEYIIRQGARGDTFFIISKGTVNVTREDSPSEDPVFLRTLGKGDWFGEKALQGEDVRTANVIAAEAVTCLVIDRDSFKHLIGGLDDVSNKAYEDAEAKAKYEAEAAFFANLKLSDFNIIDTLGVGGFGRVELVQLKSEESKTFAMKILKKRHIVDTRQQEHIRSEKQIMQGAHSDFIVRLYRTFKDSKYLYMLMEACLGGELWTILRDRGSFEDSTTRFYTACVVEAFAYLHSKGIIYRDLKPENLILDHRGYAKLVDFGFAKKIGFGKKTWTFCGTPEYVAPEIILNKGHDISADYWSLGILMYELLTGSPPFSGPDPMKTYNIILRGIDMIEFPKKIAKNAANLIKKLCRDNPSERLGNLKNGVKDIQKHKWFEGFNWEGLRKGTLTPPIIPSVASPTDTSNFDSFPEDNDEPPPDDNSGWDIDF

[15] = biological target: T5, cGMP-dependent protein kinase 1 (Homo sapiens); settings: at 1 µM
[16] = biological target: T6, cGMP-dependent protein kinase 2 (Homo sapiens) (UniProt Q13237); settings: at 0.1 µM
T6 sequence (whole entry): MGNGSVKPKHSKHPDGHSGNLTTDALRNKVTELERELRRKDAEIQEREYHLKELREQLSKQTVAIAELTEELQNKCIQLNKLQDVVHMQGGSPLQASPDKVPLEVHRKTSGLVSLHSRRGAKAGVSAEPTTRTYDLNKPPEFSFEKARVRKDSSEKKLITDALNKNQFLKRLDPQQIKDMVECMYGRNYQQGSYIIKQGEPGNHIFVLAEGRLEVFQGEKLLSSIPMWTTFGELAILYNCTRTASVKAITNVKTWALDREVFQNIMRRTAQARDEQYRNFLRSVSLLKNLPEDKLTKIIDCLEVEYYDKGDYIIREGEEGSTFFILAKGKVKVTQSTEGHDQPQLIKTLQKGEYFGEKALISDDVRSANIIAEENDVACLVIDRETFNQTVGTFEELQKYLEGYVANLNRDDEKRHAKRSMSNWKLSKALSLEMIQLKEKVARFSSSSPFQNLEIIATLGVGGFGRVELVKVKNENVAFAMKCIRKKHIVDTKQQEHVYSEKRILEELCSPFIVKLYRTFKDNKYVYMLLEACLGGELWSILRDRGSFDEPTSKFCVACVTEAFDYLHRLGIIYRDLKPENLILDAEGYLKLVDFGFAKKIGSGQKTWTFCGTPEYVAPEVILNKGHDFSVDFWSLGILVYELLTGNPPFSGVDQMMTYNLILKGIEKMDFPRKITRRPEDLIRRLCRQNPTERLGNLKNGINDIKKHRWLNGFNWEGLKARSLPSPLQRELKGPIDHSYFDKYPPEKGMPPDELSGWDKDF

[17] = biological target: T6, cGMP-dependent protein kinase 2 (Homo sapiens); settings: at 1 µM
[18] = biological target: T7, cAMP-dependent protein kinase catalytic subunit PRKX (Homo sapiens) (UniProt P51817); settings: at 0.1 µM
T7 sequence (whole entry): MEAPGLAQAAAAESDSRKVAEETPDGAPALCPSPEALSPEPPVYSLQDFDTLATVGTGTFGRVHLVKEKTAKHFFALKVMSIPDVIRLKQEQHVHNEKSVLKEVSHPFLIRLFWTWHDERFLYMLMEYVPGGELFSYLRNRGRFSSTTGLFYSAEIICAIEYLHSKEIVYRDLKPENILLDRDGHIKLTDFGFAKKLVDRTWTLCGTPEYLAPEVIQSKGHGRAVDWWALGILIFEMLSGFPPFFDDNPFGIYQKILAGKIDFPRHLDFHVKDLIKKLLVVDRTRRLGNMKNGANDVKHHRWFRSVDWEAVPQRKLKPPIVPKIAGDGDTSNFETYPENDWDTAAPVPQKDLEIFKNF

[19] = biological target: T7, cAMP-dependent protein kinase catalytic subunit PRKX (Homo sapiens); settings: at 1 µM
[20] = biological target: Rho-associated protein kinase 1 (Homo sapiens) (UniProt Q13464); settings: at 0.1 µM;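 further: values are mean percent inhibition of ROCK1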
Chain of Rho-associated protein kinase 1 (Homo sapiens) (Q13464 2-1354 limits assumed): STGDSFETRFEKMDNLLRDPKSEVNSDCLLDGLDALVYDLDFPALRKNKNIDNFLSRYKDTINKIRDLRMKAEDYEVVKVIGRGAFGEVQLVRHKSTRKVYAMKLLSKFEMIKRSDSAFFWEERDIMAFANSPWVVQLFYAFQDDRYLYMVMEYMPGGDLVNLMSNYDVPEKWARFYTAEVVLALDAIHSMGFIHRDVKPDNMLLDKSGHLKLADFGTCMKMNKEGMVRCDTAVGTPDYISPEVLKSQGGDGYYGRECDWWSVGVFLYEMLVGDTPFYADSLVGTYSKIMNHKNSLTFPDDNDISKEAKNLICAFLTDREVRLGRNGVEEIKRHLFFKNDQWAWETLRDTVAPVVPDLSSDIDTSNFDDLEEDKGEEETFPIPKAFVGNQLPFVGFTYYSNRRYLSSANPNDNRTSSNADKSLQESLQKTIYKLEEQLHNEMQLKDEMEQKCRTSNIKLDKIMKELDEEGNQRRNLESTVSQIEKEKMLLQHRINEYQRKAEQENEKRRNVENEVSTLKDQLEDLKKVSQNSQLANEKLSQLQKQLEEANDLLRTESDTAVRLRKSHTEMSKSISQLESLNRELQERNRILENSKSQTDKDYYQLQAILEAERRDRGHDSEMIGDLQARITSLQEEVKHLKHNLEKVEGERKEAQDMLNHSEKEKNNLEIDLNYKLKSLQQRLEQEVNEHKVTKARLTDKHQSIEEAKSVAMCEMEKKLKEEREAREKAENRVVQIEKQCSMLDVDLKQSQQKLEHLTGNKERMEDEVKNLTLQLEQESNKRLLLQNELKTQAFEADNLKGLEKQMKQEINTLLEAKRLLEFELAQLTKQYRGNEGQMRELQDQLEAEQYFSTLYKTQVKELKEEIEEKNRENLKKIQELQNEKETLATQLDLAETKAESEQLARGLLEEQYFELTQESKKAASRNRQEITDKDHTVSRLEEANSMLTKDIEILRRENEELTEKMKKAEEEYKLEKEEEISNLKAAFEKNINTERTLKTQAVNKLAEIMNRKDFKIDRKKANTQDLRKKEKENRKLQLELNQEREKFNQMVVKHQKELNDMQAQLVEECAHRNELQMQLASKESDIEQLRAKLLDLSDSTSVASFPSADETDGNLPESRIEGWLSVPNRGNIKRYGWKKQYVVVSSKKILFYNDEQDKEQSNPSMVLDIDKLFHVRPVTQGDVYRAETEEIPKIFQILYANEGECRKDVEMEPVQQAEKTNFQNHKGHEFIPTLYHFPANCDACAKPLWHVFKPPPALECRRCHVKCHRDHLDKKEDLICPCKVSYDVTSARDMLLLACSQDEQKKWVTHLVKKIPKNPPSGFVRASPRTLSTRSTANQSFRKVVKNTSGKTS

| Structure (SMILES) | inhibition [1] [%] | inhibition [2] [%] | inhibition [3] [%] | inhibition [4] [%] | inhibition [5] [%] | inhibition [6] [%] | inhibition [7] [%] | inhibition [8] [%] | inhibition [9] [%] | inhibition [10] [%] | inhibition [11] [%] | inhibition [12] [%] | inhibition [13] [%] | inhibition [14] [%] | inhibition [15] [%] | inhibition [16] [%] | inhibition [17] [%] | inhibition [18] [%] | inhibition [19] [%] | inhibition [20] [%] |
| --- | --- | --- | --- | --- | --- | --- | --- | --- | --- | --- | --- | --- | --- | --- | --- | --- | --- | --- | --- | --- |
| CCOc1ccc2c(-c3ccnc(Nc4cc(OC)cc(C(F)(F)F)c4)n3)cnn2n1 | 1.98 | 1.79 | -0.03 | 0.28 | -0.68 | 1.09 | 3.36 | 0.73 | 0.65 | 0.66 | 0.81 | -0.03 | 1.2 | 0.85 | 7.21 | 0.36 | 2.15 | 0.62 | 0.2 | -0.28 |
| CS(=O)(=O)CCNCc1ccc(-c2ccc3ncnc(Nc4ccc(OCc5cccc(C(F)(F)F)c5)cc4)c3c2)o1 | -0.26 | 2.37 | 2.7 | 2.36 | 5.13 | 1.56 | 3.15 | 4.62 | 6.2 | 5.3 | 4.34 | 5.01 | 5.61 | 3.52 | 4.77 | 2.31 | 6.67 | 2.61 | 1.41 | 2.09 |
| CCCNc1cccc(-n2ncc3c(N/N=C/c4ccncc4)ncnc32)c1 | 5.49 | 3.86 | 12.5 | 1.36 | 2.98 | 3.39 | 3.89 | 2.19 | 1.22 | -2.37 | 1.21 | 0.66 | 0.02 | 0.73 | 2.57 | 2.7 | 4.72 | 2.18 | 4.42 | 2.35 |
